PubChem BioAssay AID1159580 (chemical genetic matrix, 2015)
The campaign covered roughly 5,500 compounds. About 2,000 (36%) were called active. Another 18% or so got no clear call; they are omitted. Rule as the data show it: active = normalized growth mostly below about 0.91 (no sharp cut-off); inconclusive = no clear call, values can overlap the other calls; inactive = mostly above about 0.92. Some of the results follow.

Assay: chemical genetic growth profiling, strain panel (AID 1159580);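 also: tested at 20 µM; growth read once vehicle control cultures reached saturation at 30 °C; 1 = growth at the plate median or of vehicle wells; lower values mean less growth of the strain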
Conditions: growth OD

Measured: normalized growth

NS(=O)(=O)c1cc2c(cc1Cl)NC(C(Cl)Cl)NS2(=O)=O (stereo not drawn)
inactive: S. cerevisiae deletion strains, locus YKL009W, strain mrt4, stronger effect = lower value 1.02 | S. cerevisiae deletion strains, locus YKL068W, stronger effect = lower value 1 | S. cerevisiae deletion strains, locus YKL085W, strain MDH1 (second series), stronger effect = lower value 1.01 | S. cerevisiae deletion strains, locus YKL085W, strain MDH1, stronger effect = lower value 1.01 | S. cerevisiae deletion strains, locus YKL160W, strain elf1, stronger effect = lower value 1 | S. cerevisiae deletion strains, locus YKL190W, strain CNB1, stronger effect = lower value 1.02 | S. cerevisiae deletion strains, locus YKR001C, strain vps1, stronger effect = lower value 1.03 | S. cerevisiae deletion strains, locus YKR026C, strain gcn3, stronger effect = lower value 0.99 | S. cerevisiae deletion strains, locus YKR091W, strain srl3, stronger effect = lower value 0.97 | S. cerevisiae deletion strains, locus YLL001W, strain dnm1, stronger effect = lower value 1.01 | S. cerevisiae deletion strains, locus YLL026W, stronger effect = lower value 0.991 | S. cerevisiae deletion strains, locus YLL041C, strain sdh2, stronger effect = lower value 0.988 | S. cerevisiae deletion strains, locus YLR027C, strain aat2, stronger effect = lower value 0.985 | S. cerevisiae deletion strains, locus YLR039C, strain RIC1, stronger effect = lower value 1.06 | S. cerevisiae deletion strains, locus YLR058C, strain SHM2, stronger effect = lower value 1.02 | S. cerevisiae deletion strains, locus YLR102C, strain apc9, stronger effect = lower value 1.01 | S. cerevisiae deletion strains, locus YLR113W, strain HOG1, stronger effect = lower value 0.996 | S. cerevisiae deletion strains, locus YLR221C, strain rsa3, stronger effect = lower value 0.949 | S. cerevisiae deletion strains, locus YLR258W, strain gsy2, stronger effect = lower value 0.977 | S. cerevisiae deletion strains, locus YLR262C, strain YPT6 (second series), stronger effect = lower value 0.999 | S. cerevisiae deletion strains, locus YLR262C, strain YPT6, stronger effect = lower value 1.05 | S. cerevisiae deletion strains, locus YLR268W, strain sec22, stronger effect = lower value 1.04 | S. cerevisiae deletion strains, locus YLR320W, strain mms22, stronger effect = lower value 0.972 | S. cerevisiae deletion strains, locus YLR330W, strain CHS5, stronger effect = lower value 1 | S. cerevisiae deletion strains, locus YLR342W, strain FKS1 (second series), stronger effect = lower value 1.02 | S. cerevisiae deletion strains, locus YLR342W, strain FKS1, stronger effect = lower value 0.993 | S. cerevisiae deletion strains, locus YLR357W, strain rsc2, stronger effect = lower value 0.956 | S. cerevisiae deletion strains, locus YLR370C, strain arc18, stronger effect = lower value 0.985 | S. cerevisiae deletion strains, locus YLR371W, strain rom2, stronger effect = lower value 1.02 | S. cerevisiae deletion strains, locus YLR384C, strain iki3, stronger effect = lower value 0.973 | S. cerevisiae deletion strains, locus YLR418C, strain cdc73, stronger effect = lower value 1.05 | S. cerevisiae deletion strains, locus YML016C, strain PPZ1, stronger effect = lower value 1 | S. cerevisiae deletion strains, locus YML032C, strain rad52, stronger effect = lower value 1.02 | S. cerevisiae deletion strains, locus YML120C, strain ndi1, stronger effect = lower value 0.986 | S. cerevisiae deletion strains, locus YML124C, strain tub3, stronger effect = lower value 1.02 | S. cerevisiae deletion strains, locus YMR058W, strain fet3, stronger effect = lower value 0.982 | S. cerevisiae deletion strains, locus YMR078C, strain ctf18, stronger effect = lower value 1.02 | S. cerevisiae deletion strains, locus YMR125W, strain sto1, stronger effect = lower value 0.966 | S. cerevisiae deletion strains, locus YMR129W, stronger effect = lower value 0.97 | S. cerevisiae deletion strains, locus YMR205C, strain PFK2, stronger effect = lower value 0.994 | S. cerevisiae deletion strains, locus YMR223W, strain ubp8, stronger effect = lower value 1.01 | S. cerevisiae deletion strains, locus YMR231W, strain pep5, stronger effect = lower value 0.971 | S. cerevisiae deletion strains, locus YMR263W, strain SAP30, stronger effect = lower value 1.01 | S. cerevisiae deletion strains, locus YMR307W, strain GAS1, stronger effect = lower value 1 | S. cerevisiae deletion strains, locus YNL067W, strain RPL9B, stronger effect = lower value 1.01 | S. cerevisiae deletion strains, locus YNL071W, strain lat1, stronger effect = lower value 0.981 | S. cerevisiae deletion strains, locus YNL183C, strain NPR1, stronger effect = lower value 0.943 | S. cerevisiae deletion strains, locus YNL209W, strain ssb2, stronger effect = lower value 0.997 | S. cerevisiae deletion strains, locus YNL233W, strain BNI4, stronger effect = lower value 1.01 | S. cerevisiae deletion strains, locus YNL248C, strain rpa49, stronger effect = lower value 0.935 | S. cerevisiae deletion strains, locus YNL250W, strain rad50, stronger effect = lower value 1.02 | S. cerevisiae deletion strains, locus YNL271C, strain bni1, stronger effect = lower value 1.01 | S. cerevisiae deletion strains, locus YNL298W, strain CLA4, stronger effect = lower value 1.01 | S. cerevisiae deletion strains, locus YNL307C, strain MCK1, stronger effect = lower value 1.03 | S. cerevisiae deletion strains, locus YNL322C, strain KRE1 (second series), stronger effect = lower value 0.968 | S. cerevisiae deletion strains, locus YNR049C, strain mso1, stronger effect = lower value 0.971 | S. cerevisiae deletion strains, locus YNR052C, strain pop2, stronger effect = lower value 1.01 | S. cerevisiae deletion strains, locus YOL006C, strain TOP1, stronger effect = lower value 1.02 | S. cerevisiae deletion strains, locus YOL012C, strain htz1 0.822 | S. cerevisiae deletion strains, locus YOL147C, strain pex11, stronger effect = lower value 1.01 | S. cerevisiae deletion strains, locus YOR001W, strain rrp6, stronger effect = lower value 0.978 | S. cerevisiae deletion strains, locus YOR061W, strain CKA2, stronger effect = lower value 1 | S. cerevisiae deletion strains, locus YOR069W, strain VPS5, stronger effect = lower value 1.01 | S. cerevisiae deletion strains, locus YOR070C, strain gyp1, stronger effect = lower value 0.983 | S. cerevisiae deletion strains, locus YOR080W, strain dia2, stronger effect = lower value 0.984 | S. cerevisiae deletion strains, locus YOR083W, strain WHI5, stronger effect = lower value 0.982 | S. cerevisiae deletion strains, locus YOR106W, strain vam3, stronger effect = lower value 1.01 | S. cerevisiae deletion strains, locus YOR136W, strain idh2, stronger effect = lower value 1.01 | S. cerevisiae deletion strains, locus YOR144C, strain elg1, stronger effect = lower value 1 | S. cerevisiae deletion strains, locus YOR184W, strain ser1, stronger effect = lower value 1.02 | S. cerevisiae deletion strains, locus YOR231W, strain MKK1, stronger effect = lower value 0.98 | S. cerevisiae deletion strains, locus YOR265W, strain rbl2, stronger effect = lower value 0.981 | S. cerevisiae deletion strains, locus YOR270C, strain vph1, stronger effect = lower value 0.967 | S. cerevisiae deletion strains, locus YOR290C, strain snf2, stronger effect = lower value 0.945 | S. cerevisiae deletion strains, locus YOR316C, strain cot1, stronger effect = lower value 1.01 | S. cerevisiae deletion strains, locus YPL051W, strain arl3, stronger effect = lower value 0.991 | S. cerevisiae deletion strains, locus YPL055C, strain LGE1, stronger effect = lower value 1.02 | S. cerevisiae deletion strains, locus YPL078C, strain atp4, stronger effect = lower value 1 | S. cerevisiae deletion strains, locus YPL106C, strain sse1, stronger effect = lower value 0.96 | S. cerevisiae deletion strains, locus YPL240C, strain hsp82, stronger effect = lower value 0.983 | S. cerevisiae deletion strains, locus YPL241C, strain CIN2, stronger effect = lower value 1.01 | S. cerevisiae deletion strains, locus YPL256C, strain CLN2, stronger effect = lower value 0.969 | S. cerevisiae deletion strains, locus YPR119W, strain clb2, stronger effect = lower value 1 | S. cerevisiae deletion strains, locus YPR141C, strain kar3, stronger effect = lower value 1.02 | S. cerevisiae deletion strains, locus YPR163C, strain tif3, stronger effect = lower value 1.02 | S. cerevisiae deletion strains, locus YPR167C, strain met16, stronger effect = lower value 1.01 | S. cerevisiae deletion strains, strain wtn01, stronger effect = lower value 1.03 | S. cerevisiae strains, strain wild type, stronger effect = lower value 1
